Screening results as filed in PubChem BioAssay.
Compounds with a hit are over-represented: about 1.8% of the library has one in this group of screens.
ABCB6 inh MLPCN = ABCB6 transporter inhibitors, primary screen, K562-ABCB6 cells, flow cytometry, MLPCN library; K562-ABCB6 porphyrin accumulation, 1 h; stronger effect = lower value; fluorescence ratio to DMSO, % at 10 µM; 0.19% of 360,000 active; AID 602162, 2011;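 active means fluorescence ratio to DMSO below 75%, the collection mean minus 3 SD; inconclusive means too few cells collected in the well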;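 further: signal is porphyrin accumulated inside mitochondria; lower ratio means ABCB6 inhibition with less porphyrin fluorescence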
Exocytosis inh = LAMP-1 surface exposure blockers, TALL-104 cells – cell-based, flow cytometry, MLPCN library, primary screen | 0.66% of 360,000 active | inhibition, % at 10 µM | TALL-104 LAMP-1 surface exposure; cells stimulated with thapsigargin and PMA;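 active means inhibition above about 55%, limit read from the data; inconclusive means no clear call, values can overlap the other calls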
Myeloid diff 2 = induction of myeloid progenitor differentiation, primary screen, cell-based, flow cytometry, MLPCN library. ER-HoxA9 myeloid progenitors, lysozyme-GFP differentiation. calls only at 10 µM. 1% of 360,000 active;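 active means normalized GFP-positive differentiation at or above the plate's own cutoff, the solvent-only control mean plus 3 SD; inconclusive means no clear call, values can overlap the other calls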;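 further: cells exposed to compound for four days before flow analysis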
Myeloid diff = inducers of myeloid progenitor differentiation, confirmation, cell-based, GFP/Mac1 flow cytometry, cherry pick 01; shares compounds with Myeloid diff 2; ER-HoxA9 myeloid progenitors, GFP/Mac1 double-positive flow; calls only; 2% of 2,300 active;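 active means share of green or green-and-red cells above 9 and 9% in run 1 or 4 and 3% in run 2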
GFP autofluor = counter-screen for myeloid differentiation promoters: compound fluorescence; shares compounds with Myeloid diff 2; ER-HoxA9 myeloid progenitors, no estrogen, GFP autofluorescence flow cytometry; vehicle wells 0%, positive control 100%; fluorescence response, % (test concentration not listed); 7.4% of 2,300 active;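 active means over 5% cells positive for green fluorescent reporter, or over 2% positive for both it and APC stain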
A number is an active result; 0 = inactive; ? = inconclusive; - = no result shown; + = active, no number.

SMILES	ABCB6 inh MLPCN	Exocytosis inh	Myeloid diff 2	Myeloid diff	GFP autofluor
CSCCC1NC(=S)N(Cc2ccccc2)C1=O (stereo unspecified)	0	0	0	-	-
COc1ccc(C)cc1Cn1nnc2ccccc21	0	0	0	-	-
CCOC(=O)[C@]12CCC=C1N(CCC1=CCCCC1)C(=O)[C@H](CC(=O)N1CCN(C(=O)c3ccco3)CC1)C2	0	0	0	-	-
COc1ccc(Cl)cc1CC1(C)C(=O)Nc2ccc(-c3ccccc3OC)cc21 (stereo unspecified)	0	0	+	0	0
CC(=O)Nc1sc2c(c1C(c1ccccn1)N1CCCC1)CCCC2 (stereo unspecified)	0	0	0	-	-
COc1ccc(CNC(=O)COC(=O)c2cccn2C)cc1	0	0	0	-	-
CN1CCN(Cn2cc(/C=C/C(=O)c3ccccc3)c3ccccc32)CC1	0	0	0	-	-
CCC1CN(C(=O)N2CCC(C(=O)NCCc3ccccc3OC)CC2)c2ccccc2O1 (stereo unspecified)	0	0	0	-	-
OCCn1c(-c2ccc(F)cc2)csc1=Nc1ccccc1	0	0	0	-	-
CCc1ccc(-c2cc(C(=O)N/N=C/c3c[nH]c4ccccc34)[nH]n2)cc1	0	0	0	0	0
CC(Oc1ccc(-c2ccccc2)c(F)c1)c1ccn(S(=O)(=O)c2ccc(F)cc2)n1 (stereo unspecified)	0	0	0	0	0
O=C(Oc1ccc2ccccc2c1)c1ccco1	0	0	0	-	-
OCc1ccccc1-c1cnc2cccnn12	0	0	0	-	-
CCOc1ccc(CN2C(=O)c3ccccc3C2=O)cc1C(=O)NC1CC(C)(C)NC(C)(C)C1	0	0	0	0	97.9
COc1ccc(/C=C/C(=O)OCC(=O)c2cc(C)ccc2C)cc1	0	0	0	-	-
O=C(O)c1cc2c([nH]c1=O)CCCC2	0	0	0	-	-
C#CC[N+]1(CC#Cc2ccccc2)CCCC1	0	0	+	0	0
COC(=O)[C@@]1(Cc2ccccc2)C=C[C@@H](C)N1C(C)=O	0	0	0	-	-
CCOC(=O)c1ccc(CSc2ncn[nH]2)o1	0	0	0	0	0
C/C(=N\NC(=O)C(O)c1ccccc1)c1ccc(Br)s1 (stereo unspecified)	0	0	0	-	-
CC1CCC(NC(=O)c2cccc(S(=O)(=O)N3CCOCC3)c2)CC1 (stereo unspecified)	0	0	0	-	-
COc1cccc(NC(=S)N2CCN(C(c3ccccc3)c3ccccc3)CC2)c1	0	0	0	0	0
COCCNC(=O)C1(C)CCN(Cc2ccc3ccccc3c2Br)C1 (stereo unspecified)	0	0	?	-	-
CC(C)(C)C(=O)N1CCC2CC1c1cc(Cl)ccc12 (stereo unspecified)	0	0	0	-	-
CC(=O)Nc1cccc(C(=O)N2CCN(S(=O)(=O)c3ccc(C4CCCCC4)cc3)CC2)c1	0	0	0	-	-
SMILES	ABCB6 inh MLPCN	Exocytosis inh	Myeloid diff 2	Myeloid diff	GFP autofluor
CCCN1CCC(CCOc2ccccc2)(C(=O)OCC)CC1	0	0	0	-	-
C=C(c1cn(C(C)=O)c2ccccc12)c1cn(C(C)=O)c2ccccc12	0	0	0	0	0
Cc1nc2cc(F)ccc2n1C1CCN(C(=O)c2c(F)cccc2F)CC1	0	0	0	-	-
Cc1ccc(N2CCN(C(=O)c3cccc([N+](=O)[O-])c3)CC2)cc1Cl	0	0	0	-	-
COc1cccc(-c2cc3c(c4c2ccn4C)C2CCC3C2)c1 (stereo unspecified)	0	0	0	-	-
COC(=O)c1ccc2c(c1)C(=O)/C(=C/c1ccc(C)cc1)O2	0	0	0	-	-
N#C/C(C(=O)NCCc1ccccc1)=C1/N=C(NC(=O)c2cccs2)c2ccccc21	0	0	0	-	-
CC(C)n1c(-c2ccccc2F)n[nH]c1=S	0	0	0	0	85
CC1=Nc2ccccc2/C1=C/c1nc(-c2ccc(C)s2)oc1O	0	0	0	-	-
CCCCCCC[C@@H](C/C=C/CCC(=O)N(C)C/C(=C/Cl)C/C(=C\C(=O)N1C[C@H](O)CC1=O)OC)OC	0	0	0	0	0
CC(=O)C1CCC2C3CCC4=CC(=O)CCC4(C)C3(F)C(O)CC12C (stereo unspecified)	0	0	0	-	-
Cc1cc(C)c(S(=O)(=O)Nc2cccc(-n3cnnn3)c2)c(C)c1	0	0	0	-	-
CCCS(=O)(=O)NC(=O)C1(C)CCN(C(=O)c2cccc(C)c2C)C1 (stereo unspecified)	0	0	0	-	-
CC(C)C[C@H](NC(=O)C1CCN(C(=O)[C@H](Cc2ccccc2)NC(=O)OC(C)(C)C)CC1)C(=O)O	0	0	0	-	-
COc1ccc(C2=NN(C(N)=S)C(c3ccco3)C2)cc1 (stereo unspecified)	0	0	+	0	0
CC1(C(=O)Nc2ccc3c(c2)OCCO3)CN(S(C)(=O)=O)CC(=O)N1CCc1ccc(O)cc1 (stereo unspecified)	-	0	0	-	-
Cc1cc(C(=O)COC(=O)c2ccc(NC(=O)CC#N)cc2)c(C)n1CCc1ccc(F)cc1	0	0	0	0	0
Cc1ccc(-n2nnnc2C(=Cc2ccc(N(C)C)cc2)c2nnnn2-c2ccc(C)cc2)cc1	0	0	+	0	0
N#CCC(=O)Nc1ccc(C(=O)OCC(=O)N2CCN(C(=O)c3ccco3)CC2)cc1	0	0	0	-	-
O=Cc1cc(Br)c(OC(=O)N2CCOCC2)c(Br)c1	0	0	0	-	-
O=C(O)C1=C[C@@H](c2ccccc2)C[C@@H](OCCCCO)O1	0	0	0	-	-
Cc1nc2ccccc2c2ncccc12	0	0	0	-	-
c1ccc(Cn2nnc3c(N4CCCC4)ncnc32)cc1	0	0	+	0	0
O=C(C1CCCN(S(=O)(=O)c2cccc3nonc23)C1)N1CCN(c2ccccc2Cl)CC1 (stereo unspecified)	0	0	0	-	-
COc1ccc(Cn2nnnc2CN2CCc3ccccc32)cc1	0	0	+	0	0
SMILES	ABCB6 inh MLPCN	Exocytosis inh	Myeloid diff 2	Myeloid diff	GFP autofluor
Cc1cccc(NC(=O)c2ccc(S(=O)(=O)N3CCC(C)CC3)cc2)n1	0	0	0	-	-
C#CCN1C(=O)S/C(=C\c2ccc(-c3ccc(C(=O)O)cc3C)o2)C1=O	0	0	0	-	-
CCN(C(=O)CSc1nnc2ccccn12)c1c(N)n(Cc2ccccc2)c(=O)[nH]c1=O	0	0	0	-	-
COc1cc(/C=C/C(=O)OC[C@H]2O[C@H](OC3(CO)OC(CO)C(O)C3O)[C@H](O)[C@@H](O)[C@@H]2O)ccc1O (stereo partly specified)	0	0	0	0	0
COCCCn1cc(CN2CC(N3CCN(Cc4cccc(C)c4)CC3)CS2(=O)=O)nn1 (stereo unspecified)	0	0	0	-	-
COc1cc(NC(=O)c2cc3nc(C4CC4)cc(C(F)(F)F)n3n2)c(OC)cc1Cl	0	0	0	0	0
CCCCNc1c(-c2ccc(OC)c(SC(C)CC)c2)nc2cnccn12 (stereo unspecified)	0	0	0	-	-
CCCn1c(/C=N/Nc2nc3ccccc3[nH]2)nc2ccccc21	0	0	?	-	-
CC[C@]12c3[nH]c4ccc(Cl)cc4c3CCN1C(=O)[C@@H](CC(=O)NCCc1ccccn1)C[C@@H]2C(=O)N1CCN(C(=O)C2CC2)CC1	0	0	0	0	0
COc1cccc(-c2ccc(NC(=O)C3CCCN(Cc4nccn4C)C3)cc2)c1 (stereo unspecified)	0	0	0	-	-
